Data as given in the supplement of paper PMC4709259.
Structures can show the parent of a compound that is named as a salt. ± gives the standard deviation.

Legend:
[1] = system: Jurkat; assay: mean cell size (FSC-A) relative to DMSO control (fraction of control); higher = larger cells; details: 48 h
Outline: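 Jurkat cells at 600 cells/µl were incubated for 1 h and then treated for 48h with the Enzo Screen-Well FDA Approved Drug Library v2.0 at 25µM, with DMSO at 0.9% (v/v) final. Compounds that reduced counts below 20% of controls were retested in 10-fold dilutions down to 25nM. Cell count and mean cell size, taken as forward scatter area, were measured by flow cytometry relative to solvent-only controls. Each plate carried 6-12 controls, and values are means of 3 biological replicates.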

[2] = system: Jurkat; assay: cell count relative to DMSO control (fraction of control); higher = more cells (less growth inhibition); details: 48 h

| SMILES | mean cell size [1] | cell count [2] |
| --- | --- | --- |
| CO[C@@]1(NC(=O)C2SC(=C(C(N)=O)C(=O)O)S2)C(=O)N2C(C(=O)O)=C(CSc3nnnn3C)CS[C@@H]21 (stereo partly drawn) [Cefotetan Disodium] (concentration: 25 µM) | 0.951 ± 0.017 | 0.831 ± 0.075 |
| CC(=O)O[C@]1(C(C)=O)CC[C@H]2[C@@H]3C[C@H](C)C4=CC(=O)CC[C@]4(C)[C@H]3CC[C@@]21C [Medroxyprogesterone Acetate] (concentration: 25 µM) | 0.956 ± 0.065 | 0.352 ± 0.042 |
| CCC[C@H](N[C@@H](C)C(=O)N1[C@H](C(=O)O)C[C@@H]2CCCC[C@@H]21)C(=O)OCC [Perindopril Erbumine] (concentration: 25 µM) | 0.995 ± 0.051 | 0.637 ± 0.091 |
| NCC[C@H](O)C(=O)N[C@@H]1C[C@H](N)[C@@H](O[C@H]2O[C@H](CN)[C@@H](O)[C@H](O)[C@H]2O)[C@H](O)[C@H]1O[C@H]1O[C@H](CO)[C@@H](O)[C@H](N)[C@H]1O [Amikacin Disulfate] (concentration: 25 µM) | 0.994 ± 0.028 | 0.921 ± 0.014 |
| COc1ccc2[nH]c([S@@+]([O-])Cc3ncc(C)c(OC)c3C)nc2c1 [Esomeprazole Potassium] (concentration: 25 µM) | 0.98 ± 0.027 | 0.868 ± 0.081 |
| CNC[C@H](O)c1ccc(O)c(O)c1 [Epinephrine (L-(-)-Epinephrine-(+)-Bitartrate)] (concentration: 25 µM) | 0.959 ± 0.053 | 0.855 ± 0.14 |
| CC1=C(/C=C/C(C)=C/C=C/C(C)=C\C(=O)O)C(C)(C)CCC1 [Isotretinoin (13-Cis-Retinoic Acid)] (concentration: 25 µM) | 0.864 ± 0.03 | 1.02 ± 0.11 |
| CCCC(=O)Nc1ccc(OCC(O)CNC(C)C)c(C(C)=O)c1 (stereo not drawn) [Acebutolol·HCl] (concentration: 25 µM) | 1.04 ± 0.041 | 0.798 ± 0.17 |
| O=C1C(=O)c2ccccc2C(O)=C1C1CCC(c2ccc(Cl)cc2)CC1 (stereo not drawn) [Atovaquone] (concentration: 25 µM) | 0.91 ± 0.015 | 0.462 ± 0.039 |
| COc1cc2nc(N3CCN(C(=O)c4ccco4)CC3)nc(N)c2cc1OC [Prazosin·HCl] (concentration: 2.5 µM) | 1.03 ± 0.056 | 0.484 ± 0.18 |
| CN(C)C(=N)NC(=N)N [Metformin·HCl] (concentration: 25 µM) | 0.954 ± 0.067 | 0.66 ± 0.18 |
| COc1cc2ncnc(Nc3ccc(F)c(Cl)c3)c2cc1OCCCN1CCOCC1 [Gefitinib] (concentration: 2.5 µM) | 1.04 ± 0.045 | 0.736 ± 0.11 |
| N=C(N)N [Guanidine·HCl] (concentration: 25 µM) | 0.94 ± 0.018 | 1.02 ± 0.096 |
| CC(C)NCC(O)COc1cccc2ccccc12 (stereo not drawn) [Propranolol·HCl] (concentration: 25 µM) | 1.04 ± 0.061 | 0.633 ± 0.015 |
| COc1ccc(Cl)cc1C(=O)NCCc1ccc(S(=O)(=O)NC(=O)NC2CCCCC2)cc1 [Glyburide] (concentration: 25 µM) | 1.02 ± 0.051 | 0.806 ± 0.047 |
| N=c1nc(N2CCCCC2)cc(N)n1O [Minoxidil] (concentration: 25 µM) | 1 ± 0.024 | 0.703 ± 0.083 |
| NCCCC[C@H](N[C@@H](CCc1ccccc1)C(=O)O)C(=O)N1CCC[C@H]1C(=O)O [Lisinopril·2H2O] (concentration: 25 µM) | 0.955 ± 0.022 | 0.884 ± 0.075 |
| CCOc1ccc2ccccc2c1C(=O)N[C@@H]1C(=O)N2[C@@H]1SC(C)(C)[C@@H]2C(=O)O [Nafcillin·Na] (concentration: 25 µM) | 0.954 ± 0.025 | 0.569 ± 0.13 |
| CCCCCCCCCCC[C@@H](C[C@@H]1OC(=O)[C@H]1CCCCCC)OC(=O)[C@H](CC(C)C)NC=O [Orlistat (Tetrahydrolipstatin)] (concentration: 25 µM) | 0.808 ± 0.043 | 0.355 ± 0.074 |
| CC(C)c1nc(CN(C)C(=O)N[C@H](C(=O)N[C@@H](Cc2ccccc2)C[C@H](O)[C@H](Cc2ccccc2)NC(=O)OCc2cncs2)C(C)C)cs1 [Ritonavir] (concentration: 25 µM) | 0.999 ± 0.079 | 0.564 ± 0.14 |
| C[C@@H](NCCCc1cccc(C(F)(F)F)c1)c1cccc2ccccc12 [Cinacalcet·HCl] (concentration: 25 µM) | 1.03 ± 0.051 | 0.577 ± 0.089 |
| CC1=C(C(=O)O)N2C(=O)[C@@H](NC(=O)[C@H](N)c3ccccc3)[C@H]2SC1 [Cephalexin Monohydrate] (concentration: 25 µM) | 0.9873 ± 0.0068 | 0.931 ± 0.068 |
| Oc1ncnc2[nH]ncc12 [Allopurinol] (concentration: 25 µM) | 0.965 ± 0.013 | 0.701 ± 0.13 |
| C#C[C@]1(O)CC[C@H]2[C@@H]3CCC4=CC(=O)CC[C@@H]4[C@H]3CC[C@@]21CC [Levonorgestrel] (concentration: 25 µM) | 0.941 ± 0.032 | 0.903 ± 0.046 |
| COc1c(C)c2c(c(O)c1C/C=C(\C)CCC(=O)O)C(=O)OC2 [Mycophenolic Acid] (concentration: 2.5 µM) | 1.01 ± 0.014 | 0.225 ± 0.05 |

| SMILES | mean cell size [1] | cell count [2] |
| --- | --- | --- |
| O=C(CCCN1CCC(O)(c2ccc(Cl)cc2)CC1)c1ccc(F)cc1 [Haloperidol] (concentration: 25 µM) | 1.04 ± 0.057 | 0.609 ± 0.16 |
| COC(=O)Nc1nc2cc(C(=O)c3ccccc3)ccc2[nH]1 [Mebendazole] (concentration: 250 nM) | 0.965 ± 0.029 | 0.686 ± 0.074 |
| Cc1ccccc1C(=O)Nc1ccc(C(=O)N2CCCC(O)c3cc(Cl)ccc32)c(C)c1 (stereo not drawn) [Tolvaptan] (concentration: 25 µM) | 0.951 ± 0.055 | 0.95 ± 0.028 |
| CC(C)(C)NCC(O)c1ccc(O)c(CO)c1 (stereo not drawn) [Salbutamol Hemisulfate] (concentration: 25 µM) | 1.01 ± 0.056 | 0.916 ± 0.11 |
| NC12CC3CC(CC(C3)C1)C2 [Amantadine·HCl] (concentration: 25 µM) | 1.01 ± 0.058 | 0.749 ± 0.17 |
| CNCC[C@H](Oc1cccc2ccccc12)c1cccs1 [Duloxetine·HCl] (concentration: 25 µM) | 1.02 ± 0.069 | 0.353 ± 0.073 |
| CCCCCOc1ccc(-c2cc(-c3ccc(C(=O)N[C@H]4C[C@@H](O)[C@@H](O)NC(=O)[C@@H]5[C@@H](O)[C@@H](C)CN5C(=O)[C@H]([C@H](O)CC(N)=O)NC(=O)[C@H]([C@H](O)[C@@H](O)c5ccc(O)c(OS(=O)(=O)O)c5)NC(=O)[C@@H]5C[C@@H](O)CN5C(=O)[C@H]([C@@H](C)O)NC4=O)cc3)no2)cc1 [Micafungin] (concentration: 25 µM) | 0.993 ± 0.031 | 0.52 ± 0.081 |
| CCN(CC)CCNC(=O)c1c(C)[nH]c(/C=C2\C(=O)Nc3ccc(F)cc32)c1C [Sunitinib Malate] (concentration: 250 nM) | 0.906 ± 0.031 | 0.861 ± 0.089 |
| NC[C@H]1CC[C@H](C(=O)O)CC1 [Tranexamic Acid] (concentration: 25 µM) | 0.961 ± 0.051 | 0.542 ± 0.14 |
| CCCNC(C)C(=O)Nc1c(C)csc1C(=O)OC (stereo not drawn) [Articaine·HCl] (concentration: 25 µM) | 0.96 ± 0.028 | 0.738 ± 0.059 |
| CCN1CCN(C(=O)N[C@@H](C(=O)N[C@@H]2C(=O)N3[C@@H]2SC(C)(C)[C@@H]3C(=O)O)c2ccccc2)C(=O)C1=O [Piperacillin] (concentration: 25 µM) | 1 ± 0.015 | 0.91 ± 0.068 |
| N#Cc1ccc(C(c2ccc(C#N)cc2)n2cncn2)cc1 [Letrozole] (concentration: 25 µM) | 1.01 ± 0.028 | 0.798 ± 0.019 |
| CC(C)(C)NC(=O)[C@@H]1C[C@@H]2CCCC[C@@H]2CN1C[C@@H](O)[C@H](Cc1ccccc1)NC(=O)[C@H](CC(N)=O)NC(=O)c1ccc2ccccc2n1 [Saquinavir Mesylate] (concentration: 25 µM) | 0.963 ± 0.0039 | 0.648 ± 0.065 |
| CN[C@@H]1[C@H](O)[C@H](NC)[C@H]2O[C@@]3(O)C(=O)C[C@@H](C)O[C@H]3O[C@@H]2[C@H]1O [Spectinomycin·HCl Pentahydrate] (concentration: 25 µM) | 1.05 ± 0.014 | 0.941 ± 0.16 |
| C#C[C@]1(O)CC[C@H]2[C@@H]3CCC4=Cc5oncc5C[C@]4(C)[C@H]3CC[C@@]21C [Danazol] (concentration: 25 µM) | 0.995 ± 0.026 | 0.92 ± 0.08 |
| CC(=O)CCCCn1c(=O)c2c(ncn2C)n(C)c1=O [Pentoxifylline] (concentration: 25 µM) | 0.977 ± 0.028 | 1.09 ± 0.12 |
| NCCCC(N)(C(=O)O)C(F)F (stereo not drawn) [Eflornithine·HCl] (concentration: 25 µM) | 0.958 ± 0.019 | 0.985 ± 0.073 |
| Oc1c(Cl)cc(Cl)c(Cl)c1Cc1c(O)c(Cl)cc(Cl)c1Cl [Hexachlorophene] (concentration: 2.5 µM) | 0.904 ± 0.016 | 0.433 ± 0.035 |
| COc1cc2nc(N3CCN(C(=O)C4CCCO4)CC3)nc(N)c2cc1OC (stereo not drawn) [Terazosin·HCl] (concentration: 25 µM) | 0.997 ± 0.047 | 0.607 ± 0.059 |
| CC(=O)Nc1c(I)c(NC(C)=O)c(I)c(C(=O)O)c1I [Diatrizoate Meglumine] (concentration: 25 µM) | 0.99 ± 0.021 | 0.846 ± 0.085 |
| Cc1cnc(NC(=O)C2=C(O)c3ccccc3S(=O)(=O)N2C)s1 [Meloxicam] (concentration: 25 µM) | 0.9071 ± 0.0086 | 0.808 ± 0.066 |
| CC(=O)OCC(=O)[C@@]12OC3(CCCC3)O[C@@H]1C[C@H]1[C@@H]3CCC4=CC(=O)C=C[C@]4(C)[C@@]3(F)[C@@H](O)C[C@@]12C [Amcinonide] (concentration: 25 µM) | 0.994 ± 0.064 | 0.823 ± 0.039 |
| NS(=O)(=O)c1cc(C(=O)O)c(NCc2ccco2)cc1Cl [Furosemide] (concentration: 25 µM) | 0.932 ± 0.034 | 0.249 ± 0.11 |
| C[C@]12CC[C@@H]3c4ccc(O)cc4C[C@@H](CCCCCCCCC[S+]([O-])CCCC(F)(F)C(F)(F)F)[C@H]3[C@@H]1CC[C@@H]2O (stereo partly drawn) [Fulvestrant] (concentration: 25 µM) | 0.942 ± 0.0098 | 0.862 ± 0.061 |
